# Compound activity as filed in PubChem.
# In the library only some 7.3% were active in any assay of this set; here they are far more common.
# Tau fluor counter: counter-screen for tau fibril formation inhibitors; tau K18 P301L Alexa594 fluorescence, heparin fibrillization; Potency, µM (highest dose often 57.7 µM), for inactives: at the top dose activity change, negative = decrease; 280,000 tested, 0.93% active; note: nearly all actives have a fitted effect of over 55% in size
#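 Human tau K18 P301L (15 uM unlabeled, 0.24 uM Alexa 594-labeled) in 100 mM sodium acetate pH 7 with 20 uM heparin, 6 hr at 37 C. ThT 30 uM added, 1 hr ambient; Alexa 594 FP and total fluorescence read at 555/632 nm.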
# Tau fibril FP: tau fibrillization inhibition (FP) | P10636 | K18 P301L tau heparin fibrillization, Alexa594 FP, 6 h | Potency, µM (highest dose often 57.7 µM), for the others: at the highest dose activity, negative = inhibition, usual class: inhibitors | 280,000 tested, 0.39% active | AID 1468; note: nearly all actives have a fitted effect of over 55% in size
# Target sequence (P10636 561-689 P618L limits assumed): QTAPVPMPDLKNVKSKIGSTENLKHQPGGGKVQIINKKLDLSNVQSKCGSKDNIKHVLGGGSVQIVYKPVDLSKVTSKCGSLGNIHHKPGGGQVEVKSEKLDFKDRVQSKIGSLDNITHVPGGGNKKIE
#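 Compound effects on tau fibrillization are measured by Alexa 594 fluorescence polarization (ex 555, em 632 nm). K18 P301L tau is used at 15 uM with 0.24 uM labeled tracer, and 20 uM heparin induces aggregation over 6 hr at 37 C.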
# Gal4-VP16 FLuc: counter-screen for ROR gamma inhibitors: Gal4-VP16 reporter. 310,000 tested, 3.5% active. Drosophila S2 Gal4-VP16 UAS-luciferase, luminescence, 20 h. Potency, µM (series often up to 53.6 µM), without a hit: at the highest dose activity, negative = inhibition, usual class: inhibitors;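 note: Gal4-VP16 expression switched on by copper sulfate through the metallothionein promoter; nearly all actives have a fitted effect of over 50% in size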
# Tau ThT inhib: blocks human tau fibril formation measured by thioflavin T. P10636. recombinant tau K18 P301L (four-repeat tau fragment), heparin-induced fibrillization, ThT fluorescence. Potency, µM (titrated, usually from 57.4 µM), without a hit: top-dose activity, negative = inhibition, most hits filed as inhibitors. 270,000 tested, 2.1% active; note: nearly all actives have a fitted effect of over 55% in size
#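 Heparin-induced fibrillization of the P301L-mutant K18 repeat-domain fragment of human tau was followed by ThT binding in quantitative high-throughput format.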
# RORgamma inh: blocks mouse ROR gamma transcriptional activity | Potency, µM (titrated, usually from 53.6 µM), for the others: top-dose activity change, negative = inhibition, most hits filed as inhibitors | Drosophila S2 Gal4-RORgamma UAS-luciferase reporter, 20 h | 310,000 tested, 5.4% active | P51450; note: nearly all actives have a fitted effect of over 60% in size
# Target sequence (P51450 whole entry, looked up, the tested form may be a part): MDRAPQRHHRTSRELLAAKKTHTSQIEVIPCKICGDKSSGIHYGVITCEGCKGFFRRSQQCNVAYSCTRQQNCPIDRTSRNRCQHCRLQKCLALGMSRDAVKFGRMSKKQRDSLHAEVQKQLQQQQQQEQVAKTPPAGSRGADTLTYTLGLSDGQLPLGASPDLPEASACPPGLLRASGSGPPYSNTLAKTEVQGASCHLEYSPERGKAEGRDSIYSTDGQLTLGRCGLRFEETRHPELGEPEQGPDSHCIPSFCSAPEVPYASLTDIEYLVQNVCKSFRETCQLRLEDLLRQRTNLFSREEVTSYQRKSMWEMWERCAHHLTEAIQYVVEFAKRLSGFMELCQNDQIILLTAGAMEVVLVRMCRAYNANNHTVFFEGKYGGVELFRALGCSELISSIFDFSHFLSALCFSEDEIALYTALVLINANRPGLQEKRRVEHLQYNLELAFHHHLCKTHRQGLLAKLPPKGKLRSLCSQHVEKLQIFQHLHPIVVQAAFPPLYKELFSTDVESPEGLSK
#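 Drosophila Schneider cells stably carrying a metallothionein-driven Gal4 DBD–ROR gamma fusion and a UAS-Photinus luciferase reporter were exposed to compound for 1 hr, then induced with copper sulfate (700 uM final) for 20 hr at ambient temperature before luminescence reading.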
# The depositor's hits bear a star; ? = inconclusive; / = no result given; [ ] = another dose, or the depositor's remark. Calls come from the whole dose curve; as a rule, active = well fitted curve in the direction sought with a large enough effect; inconclusive = small, poorly fitted or top-dose-only effect, or another doubt; inactive = no such curve, though single readings can be large; an effect the other way counts as inactive or inconclusive. % is set by controls: 0 for no effect and ±100 for the full control effect; potency is the fitted concentration of half-maximal effect.
SMILES,Tau fluor counter,Tau fibril FP,Gal4-VP16 FLuc,Tau ThT inhib,RORgamma inh
Cc1cc(C(=O)Nc2cccc(C(=O)O)c2)oc1C,8%,5%,?,5%,6.3µM*
O=C(NCc1c(O)ccc2ccccc12)c1ccccc1,/,/,0%,/,?
Fc1ccc(-c2csc(N3CCSCC3)n2)cc1,-16%,-3%,-3%,-10%,8%
CCCCOc1cccc(C(=O)N(Cc2ccccc2)C2CCS(=O)(=O)C2)c1 (configuration not stated),/,/,7%,/,24%
Cc1ccc(S(=O)(=O)N(C)C)cc1NC(=S)NC(=O)C12CC3CC(CC(C3)C1)C2,-27%,-11%,7.1µM*,-10%,7.1µM*
COC(=O)NNC(=S)Nc1cc(OC)ccc1OC,-6%,2%,7%,?,?
CCOC(=O)c1c(-c2ccccc2)csc1NC(=O)c1cc(-c2cccc(Cl)c2)on1,-7%,-17%,/,-16%,/
O=C1S/C(=C\C=C\c2ccco2)C(=O)N1c1ccccc1,?,?,?,14µM*,?
COc1ccccc1/C=C(\C#N)C(=O)NCC1CCCO1 (configuration not stated),3%,-2%,/,0%,/
CCOc1ccc(CNc2cc(C)nc3nc(-c4cccc(C)c4)nn23)cc1OC,-15%,6%,/,-7%,/
C=CCNC(=S)NNC(=O)c1cccc(Br)c1,-14%,-1%,?,-14%,?
NC(=O)c1ccccc1N/C=C/C(=O)c1ccco1,0%,3%,-9%,?,-20%
O=C(COc1ccccc1)Nc1nnc(-c2ccc(Cl)cc2)o1,/,/,5.6µM*,/,7.1µM*
COc1cccc(NC(=O)c2csc3c2CCCCC3)c1,-30%,?,/,-12%,/
CCCN(CCC)CCNC(=O)Cn1cnc2sc(C)c(S(=O)(=O)N3CCN(c4ccccc4OC)CC3)c2c1=O,-12%,-8%,/,-4%,/
COC(=O)Cc1nc(NC(=O)c2cccs2)sc1C,/,/,-2%,/,20%
CCOc1cccc(-c2c(C(=O)N/N=C/c3cccs3)nnn2-c2nonc2N)c1,/,/,11µM*,/,7.1µM*
CCCC[C@]12Cc3ccccc3C(O1)c1c(c3ccccc3oc1=O)O2,/,/,-9%[10 µM],/,14%[10 µM]
Clc1ccccc1-c1ccc(/C=N/Nc2nncc(-c3ccccc3)n2)o1,-27%,16%,10µM*,2µM*,1.4µM*
COc1cc(SC)ccc1C(=O)Nc1ccc(C)cc1,-2%,-2%,20µM*,6%,?
COc1cccc2[nH]c(C(=O)NN)c(N)c12,?,?,-1%,28µM*,?
COc1ccc(/C=N/NC(=O)CSCC(=O)Nc2ccccc2)cc1,-11%,-5%,-16%,-11%,6%
CCOC(=O)N1CC=C2C(C#N)=C(N)C(C#N)(C#N)[C@H](c3ccsc3)[C@H]2C1,-12%,?,0%,?,2%
Cc1ccc(/C=C(\C#N)C(=O)Nc2ccc(Br)cc2)o1,-2%,?,/,-8%,/
Nc1nonc1C(=O)NCCNCc1cc(Br)ccc1OCc1ccccc1F,-26%,-7%,4µM*,-14%,?
SMILES,Tau fluor counter,Tau fibril FP,Gal4-VP16 FLuc,Tau ThT inhib,RORgamma inh
Nc1nc(-c2ccc3c(c2)OCCO3)cs1,-26%,?,7%,?,25%
COc1ccc(CNc2oc(/C=C/c3cccc(OC)c3)nc2C#N)cc1,6.3µM*[quencher],?,/,?,/
CCOc1ccc(NC(=O)Cn2c(=O)c(CNc3ccc(OC)cc3)cc3ccc(OC)cc32)cc1,20µM*[quencher],?,/,?,/
COc1cc2c(cc1OC)C1(O)C(=O)c3ccc(O)c(C(=O)O)c3OC1CO2 (configuration not stated),-12%,-1%,7%,-4%,-8%
Clc1cnc(N/N=C/c2ccco2)c(Cl)c1,-3%,3%,13µM*,-1%,5.6µM*
CCOC(=O)c1nnc(-c2ccc(C)cc2)nc1Oc1ccccc1Cl,?,1%,6.3µM*,?,7%
Cc1ccc(C(=O)Nc2nc(=O)[nH]s2)cc1,1%,-3%,-10%,-4%,-11%
O=C(Nc1cccnc1)c1ccc(Cl)c(S(=O)(=O)N2CCCCC2)c1,/,/,-8%,/,?
CCc1ccc(/C=N/NC(=O)c2cc(C)on2)s1,-4%,-5%,5.6µM*,-9%,5.6µM*
CC1(C)C2CC=C(/C=N/NC(=S)Nc3cccnc3)C1C2 (configuration not stated),2%,0%,1.3µM*,3%,0.5µM*
CC1=NN(c2ccc(C(=O)O)cc2)C(=O)/C1=C\c1ccc(OC(=O)c2cccs2)cc1,8%,?,-1%,?,11µM*
Cc1c(-c2ccc(Cl)cc2)c(=O)oc2c(CN3CCN(CCO)CC3)c(O)ccc12,-4%,-5%,/,-4%,/
N=C1/C(=C\c2ccc(OCc3ccccc3)cc2)C(=O)N=C2SC(N3CCCC3)=NN12,?,-8%,4%,4µM*,-9%
O=C(NNc1nc(-c2ccccc2)c2cc(Br)ccc2n1)c1ccc(S(=O)(=O)N2CCOCC2)cc1,?,-1%,13µM*,-21%,7.9µM*
O=C(O)[C@H](Cc1ccccc1)NC(=O)N1CCOCC1,-13%,-10%,0%,-17%,5µM*
COC(=O)c1ccc(OCCOc2ccccc2)cc1,-15%,-14%,-7%,?,37%
CCOC(=O)N1CCC(Nc2cc(C)nc3c(-c4ccccc4OC)c(C)nn23)CC1,-5%,10%,-1%,?,?
CCC(C)NC(=O)CSc1nc2ccccc2c(=O)n1Cc1ccc(OC)cc1 (configuration not stated),-23%,-4%,10µM*,-16%,8%
O=C1C2=CC[C@@H]3C(=O)N(c4ccc(F)cc4F)C(=O)[C@H]3[C@H]2[C@H](O)[C@H]2O[C@H]12,-19%[11.6 µM],?,?,4.5µM*,?
COc1cc(SC)ccc1C(=O)Nc1cc(C)c(OCC(=O)N2CCOCC2)c(C)c1,/,/,-2%,/,13%
Nc1cccc(-c2nc3ccccc3s2)c1,?,8%,-29%,?,?
Cc1cc(C(=O)NC2CCCc3c2cnn3-c2ccc(C)c(C)c2)n(C)n1 (configuration not stated),/,/,0.0079µM*,/,?
CC1CCCN(S(=O)(=O)c2ccc(NC(=O)c3cccc(-n4cnnn4)c3)cc2)C1 (configuration not stated),?,?,-1%,12%,3%
c1cnc2c(-c3nccc4c3[nH]c3ccccc34)cccc2c1,-14%,-1%,-5%,-13%,7%
